The text below walks through data of PubChem BioAssay (Tox21).

The nature of test [1]: qHTS assay to test for compound auto fluorescence at 535 nm (green) in HEK293 cells (AID 720680). For orientation: qHTS replaces the single test concentration by a dilution series.
Test [2] is described as follows: qHTS assay to test for compound auto fluorescence at 460 nm (blue) in HEK293 cell free culture (AID 720681). The method in brief: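 Blue fluorescence (Ex 405/Em 460 nm, triamterene-equivalent) was read immediately after pin transfer of compound or DMSO into medium (DMEM, 10% FBS) without cells.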
A short description of test [3]: qHTS assay to test for compound auto fluorescence at 535 nm (green) in HEK293 cell free culture (AID 720682). The method in brief: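 Green-channel intensity (Ex/Em 485/535 nm) was recorded from compound-treated wells containing only DMEM with 10% FBS. Fluorescein provided the equivalency standard.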
A short description of test [4]: qHTS assay to test for compound auto fluorescence at 590 nm (red) in HEK293 cell free culture (AID 720683). In outline:
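Red-channel autofluorescence of compounds in culture medium (DMEM, 10% FBS), no cells, measured at 540/590 nm. Rose Bengal sodium is the reference fluorophore for equivalence.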

Test [5] can be described thus: qHTS assay to test for compound auto fluorescence at 590 nm (red) in HepG2 cell free culture (AID 720684). The method in brief: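 No cells present: MEM + 10% FBS only. Compound pinned in, red label read (540/590 nm). Activity = fluorescence equivalent to Rose Bengal sodium.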
Test [6] in a line: qHTS assay to test for compound auto fluorescence at 460 nm (blue) in HepG2 cell free culture (AID 720685). In outline:
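Cell-free plates of MEM plus 10% FBS received 23 nL compound or DMSO vehicle; blue-channel (405/460 nm) intensity scored against triamterene as reference fluorophore.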

Test [7] can be described thus: qHTS assay to test for compound auto fluorescence at 535 nm (green) in HepG2 cell free culture (AID 720686).
Test [8] can be described thus: qHTS assay to test for compound auto fluorescence at 460 nm (blue) in HepG2 cells (AID 720687). In outline: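 Blue-channel autofluorescence (Ex/Em 405/460 nm, triamterene-equivalent) was measured after 1 hr compound exposure at 37 C, 5% CO2. Cells were HepG2, plated overnight at 37 C in MEM plus 10% FBS.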
For test [9], the target named is Glucocorticoid receptor (Homo sapiens) (UniProt P04150). Description: qHTS assay to identify small molecule agonists of the glucocorticoid receptor (GR) signaling pathway (AID 720691; active means well fitted activation curve with a large enough effect in the signal ratio in the repeat runs, not every such curve was filed as active; the % refers to the signal ratio). The settings on record: GR-bla HeLa, beta-lactamase reporter ratio, 18 h; activation: at 62.4 µM (top of the series). The method in brief:
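Compounds in DMSO, alongside positive controls, were added to GR-bla HeLa reporter cells and incubated 18 h at 37 C; GRE-driven beta-lactamase was detected by fluorescence after 2 h with FRET substrate at room temperature.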

Test [10] is described as follows: qHTS assay to identify small molecule antagonists of the glucocorticoid receptor (GR) signaling pathway - cell viability counter screen (AID 720693). Further: nearly all actives have a fitted effect of over 55% in size. Further: potency means the concentration at half of the fitted maximal effect.
Test [11] is described as follows: qHTS assay for identifying genotoxic compounds that show differential cytotoxicity against isogenic chicken DT40 cell lines with known DNA damage response pathways - wild type cell line (AID 743012). Further: nearly all actives have a fitted effect of over 60% in size. Further: potency means the concentration at half of the fitted maximal effect. The method in brief: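 Viability of DNA repair-proficient chicken DT40 cells was assessed by CellTiter-Glo luminescence following 40 h compound exposure at 37 C/5% CO2.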

A short description of test [12]: qHTS assay for identifying genotoxic compounds that show differential cytotoxicity against isogenic chicken DT40 cell lines with known DNA damage response pathways - Rev3 mutant cell line (AID 743014). Further: nearly all actives have a fitted effect of over 55% in size. Further: potency means the concentration at half of the fitted maximal effect.
Test [13] is described as follows: qHTS assay for identifying genotoxic compounds that show differential cytotoxicity against isogenic chicken DT40 cell lines with known DNA damage response pathways - Rad54/Ku70 mutant cell line (AID 743015). Further: nearly all actives have a fitted effect of over 60% in size. Further: potency means the concentration at half of the fitted maximal effect.
Test [14] in a line: qHTS assay to identify small molecule antagonists of the androgen receptor (AR) signaling pathway using the MDA cell line - cell viability counter screen (AID 743041; further: nearly all actives have a fitted effect of over 45% in size; further: potency means the concentration at half of the fitted maximal effect). The method in brief:
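Using the breast carcinoma line MDA-kb2 AR-luc, test chemicals were co-incubated with R1881 for 16 h; CellTiter-Fluor reagent, added at 15.5 h, provided a fluorescence measure of live cells.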

Test [15] has as its target Glucocorticoid receptor (Homo sapiens) (UniProt P04150). Description: qHTS assay to identify small molecule antagonists of the glucocorticoid receptor (GR) signaling pathway (AID 720692; active means well fitted inhibition curve with a large enough effect in the signal ratio in the repeat runs, not every such curve was filed as active; the % refers to the signal ratio; further: potency means the concentration at half of the fitted maximal effect). In outline: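 In a 1536-well cell format, compounds were added 4 h after seeding GR-bla HeLa cells, together with dexamethasone at 5 nM final; reporter activity was measured by FRET-substrate fluorescence following 18 h at 37 C.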

Test [16] is described as follows: qHTS assay to identify small molecule antagonists of the androgen receptor (AR) signaling pathway - cell viability counter screen (AID 743033; further: nearly all actives have a fitted effect of over 45% in size; further: potency means the concentration at half of the fitted maximal effect).

Records with an inconclusive call do not appear. Calls of active or inactive are those of the source. Unless noted, the call rests on the fitted dose curve; in most records, active means well fitted curve in the direction sought with a large enough effect in the repeat runs; inconclusive means weak or mixed curves; inactive means no such curve, though single readings can be large; an effect the other way counts as inactive or inconclusive.

Sequence of Glucocorticoid receptor (Homo sapiens) (P04150 whole entry, looked up): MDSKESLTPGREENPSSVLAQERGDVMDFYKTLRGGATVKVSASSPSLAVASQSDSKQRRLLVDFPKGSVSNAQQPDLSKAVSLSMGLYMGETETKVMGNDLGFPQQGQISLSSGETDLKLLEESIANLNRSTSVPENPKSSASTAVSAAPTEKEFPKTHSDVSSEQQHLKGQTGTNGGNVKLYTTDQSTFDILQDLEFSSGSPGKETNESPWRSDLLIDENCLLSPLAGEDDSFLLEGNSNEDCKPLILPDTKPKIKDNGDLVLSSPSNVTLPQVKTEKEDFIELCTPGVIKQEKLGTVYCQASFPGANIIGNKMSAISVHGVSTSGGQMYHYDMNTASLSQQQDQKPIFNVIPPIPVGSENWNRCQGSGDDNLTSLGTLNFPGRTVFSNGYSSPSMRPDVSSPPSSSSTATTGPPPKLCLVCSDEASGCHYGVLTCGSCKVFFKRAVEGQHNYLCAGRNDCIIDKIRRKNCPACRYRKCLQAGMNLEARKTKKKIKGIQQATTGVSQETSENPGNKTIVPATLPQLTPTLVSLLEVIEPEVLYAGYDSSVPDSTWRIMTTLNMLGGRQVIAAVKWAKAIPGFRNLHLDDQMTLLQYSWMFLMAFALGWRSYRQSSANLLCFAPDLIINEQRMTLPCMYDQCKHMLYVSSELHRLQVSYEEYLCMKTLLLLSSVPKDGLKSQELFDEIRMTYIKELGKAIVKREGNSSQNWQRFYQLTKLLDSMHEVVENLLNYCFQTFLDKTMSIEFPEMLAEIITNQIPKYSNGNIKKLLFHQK

Turning to `CSC1=N[C@@](C)(c2ccccc2)C(=O)N1Nc1ccccc1`, the result in test [1], in test [3], in test [4] and in test [5] was inactive. The Potency result in test [2], in test [6], in test [7], in test [8], in [9] and in test [10] was “inactive” in each case. Further, the Potency was 1540 nM (active) in test [11], 1720 nM (active) in [12], 1540 nM (active) in [13] and 48600 nM (active) in [14].
Take `CCC[CH2][Sn]([CH2]CCC)([O]C(C)=O)[O]C(C)=O`: the outcome in test [1], in [3], in [4] and in [5] was inactive. The Potency entry in test [2], in test [6], in [7], in test [8], in test [10] and in test [14] was “inactive” in each case. The Potency in test [15] is 350 nM (active); in test [12], 30900 nM (active); in test [13] it was 30900 nM (active).
In the case of `[F][Sn]([c]1ccccc1)([c]1ccccc1)[c]1ccccc1`, the call in test [1], in test [3], in test [4] and in test [5] was inactive. Also, the Potency entry in [2], in test [6], in [7] and in [8] was “inactive” throughout. Further, the Potency was 977 nM (active) in test [10]; 243 nM (active) in test [11]; 433 nM (active) in test [12]; 306 nM (active) in test [13]; 1230 nM (active) in [16]; 3860 nM (active) in test [14].
On to `O=[N+]([O-])c1cccc2cccc([N+](=O)[O-])c12`, for which the compound was classed as inactive in test [1], in test [3], in [4] and in test [5]. For the same compound, the Potency result in test [2], in test [6], in test [7], in test [8], in test [9] and in test [10] was “inactive” each time. For the same compound, the Potency entry in test [16] and in test [14] was “inactive” in each case. Further, the Potency in test [12] and in test [13] was 61400 nM (active) each time.
With `CN1[C@@H]2CC[C@H]1CC(O)C2` (stereo partly specified), the compound was called inactive in test [1], in test [3], in test [4] and in [5]. Besides, the Potency entry in test [2], in [6], in test [7], in test [8], in test [10] and in test [11] was “inactive” in each case. The Potency entry in test [12], in [13], in [16] and in [14] was “inactive” in each case.
Take `CN/C(=N\[N+](=O)[O-])NCc1cnc(Cl)s1`: the call in [1], in [3], in test [4] and in test [5] was inactive. Besides, the Potency entry in test [2], in [6], in [7], in test [8], in test [10] and in test [11] was “inactive” in each case. Besides, the Potency entry in [12], in [13], in test [16] and in test [14] was “inactive” each time.
On to `CC(C)N(C(=O)SC/C(Cl)=C/Cl)C(C)C`, for which the compound was called inactive in test [1], in [3], in test [4] and in [5]. Also, the Potency entry in [2], in test [6], in test [7], in [8], in [10] and in [11] was “inactive” each time. The Potency entry in test [12], in test [13], in test [16] and in test [14] was “inactive” each time.
For `C=C(C)C(=O)[O][Sn]([CH2]CCC)([CH2]CCC)[CH2]CCC`, the call in [1], in [3], in test [4] and in test [5] was inactive. Besides, the Potency result in [2], in [6], in test [7] and in [8] was “inactive” each time. Also, the Potency in test [10] was 776 nM (active); in test [11], 486 nM (active); in test [12], 686 nM (active); in test [13] it was 545 nM (active); in [16], 776 nM (active); in test [14], 1930 nM (active).
